Screening data as filed in PubChem.
Only some compounds are listed: those with a hit (about 10% of all), similar ones and a draw of the others.
NIH3T3 tox: kills NIH 3T3 cells. NIH 3T3 viability, CellTiter-Glo ATP luminescence, 48-72 h. Potency, µM (titrated, usually from 96.7 µM), inactives show top-dose activity change, negative = cytotoxicity, actives largely listed as inhibitors. 94,000 compounds, 4.3% hits. AID 1345082; further: nearly all actives have a fitted effect of over 55% in size
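Luminescent ATP readout (CellTiter-Glo, 10 min RT) after 48 or 72 hr compound exposure of NIH 3T3 cells seeded at 400 cells/well in 1536-well format; quantitative HTS.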
Luciferase inh: blocks purified firefly luciferase enzyme activity; Potency, µM (highest dose often 115 µM), most hits filed as inhibitors; P08659; purified P. pyralis luciferase, luminescence, biochemical; 76,000 compounds, 2.5% hits; further: nearly all actives have a fitted effect of over 65% in size
Target sequence (P08659 whole entry, looked up): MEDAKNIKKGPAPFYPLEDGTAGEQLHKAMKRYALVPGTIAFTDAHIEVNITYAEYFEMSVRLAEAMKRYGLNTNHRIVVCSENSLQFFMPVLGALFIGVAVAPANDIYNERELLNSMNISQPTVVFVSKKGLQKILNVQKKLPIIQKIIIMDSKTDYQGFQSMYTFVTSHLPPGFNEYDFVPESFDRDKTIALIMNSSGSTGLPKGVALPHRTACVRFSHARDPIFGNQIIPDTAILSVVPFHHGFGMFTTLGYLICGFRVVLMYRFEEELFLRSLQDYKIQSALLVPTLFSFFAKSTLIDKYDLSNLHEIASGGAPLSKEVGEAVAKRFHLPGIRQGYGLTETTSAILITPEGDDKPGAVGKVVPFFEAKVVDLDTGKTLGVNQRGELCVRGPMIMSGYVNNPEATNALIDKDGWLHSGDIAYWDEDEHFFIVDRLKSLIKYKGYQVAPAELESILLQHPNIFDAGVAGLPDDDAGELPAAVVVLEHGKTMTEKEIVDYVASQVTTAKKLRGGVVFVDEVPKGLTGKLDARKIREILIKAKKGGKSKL
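Luminescence read by CCD imager after adding enzyme (10nM final) to wells holding compound, titrated in qHTS. Substrates 10uM each D-luciferin and ATP; buffer 50mM Tris acetate pH 7.5, 10mM Mg acetate, Tween-20, BSA.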
HEK cytotox: HEK 293 cell cytotoxicity | 94,000 compounds, 6.6% hits | HEK 293 viability, ATP luminescence (CellTiter-Glo), 48-72 h | Potency, µM (series often up to 115 µM), for inactives: top-dose activity change, negative = cytotoxicity, usual class: inhibitors; further: nearly all actives have a fitted effect of over 60% in size
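Luminescence from cellular ATP, measured with CellTiter-Glo, indicates HEK 293 viability. Cells plated at 250 cells/well are treated with compound for 48 or 72 hr at 37 degree Celsius before reagent addition.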
GPT2 inhibitor: GPT2 alanine aminotransferase inhibition; Q8TD30; Recombinant GPT2, coupled pyruvate oxidase/HRP Amplex Red fluorescence; Potency, µM (doses to about 57.7 µM), for the others: at the top dose activity change, negative = inhibition, most hits filed as inhibitors; 100,000 compounds, 0.25% hits; further: nearly all actives have a fitted effect of over 60% in size
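GPT2 10ng/uL, a-KG 250uM, L-Ala 2mM, HEPES pH7.5 + 0.0001% Tween; 30 min RT. Then Amplex mix (PO/HRP/ThPP), 30 min RT dark, fluorescence. AOA 50uM used as positive control.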
hNpr1 antagonist: blocks ANP-stimulated signaling of human Npr1 receptor; HEK293 hNpr1 GloSensor cGMP, ANP-stimulated luminescence; Potency, µM (highest dose often 46.3 µM), inactives show at the highest dose activity change, negative = inhibition, actives largely listed as inhibitors; 76,000 compounds, 1.6% hits; calls by dose curve; further: nearly all actives have a fitted effect of over 60% in size
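HEK293 cells stably expressing human Npr1 and cGMP GloSensor pGS-40F, loaded 2 h with 2% GloSensor reagent, given compound 30 min at room temperature. Luminescence read before and 20 min after 0.1 nM hNppA.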
Active calls of the source: *; i = inactive; ? = inconclusive; . = no result shown; ! = a repeat was not active; [ ] = remark or other dose. Unless noted, the call rests on the fitted dose curve; in most records, active means well fitted curve in the direction sought with a large enough effect; inconclusive means small, poorly fitted or top-dose-only effect, or another doubt; inactive means no such curve, though single readings can be large; an effect the other way counts as inactive or inconclusive. On the % scale 0 is the no-effect control and ±100 the full control effect; potency means the concentration at half of the fitted maximal effect.

SMILES	NIH3T3 tox	Luciferase inh	HEK cytotox	GPT2 inhibitor	hNpr1 antagonist
O=C(c1cc(F)cc(F)c1)N1CCC(Cc2nc(-c3ccc(F)cc3)no2)CC1	?	i	?	2%	?
COc1ncc(-c2nccc3c(=O)cc(N4CCN(C)CC4)oc23)cn1	89µM*	i	-13%[172 µM]	2%[88.5 µM]	1%[70.6 µM]
N#Cc1cccc(CN2Cc3[nH]cnc3C[C@H]2c2nc(-c3ccccc3)no2)c1	?	63µM*	89µM*	3%[88.5 µM]	-11%[70.6 µM]
Cn1nccc1-c1nccc2c(=O)cc(N3CCOCC3)oc12	50µM*	i	?	1%[88.5 µM]	-6%[70.6 µM]
COCCOc1ccc(-c2noc([C@@H]3CCCN3Cc3c[nH]c4ccccc34)n2)cn1	-23%[138 µM]	i	?	-12%[88.5 µM]	-9%[70.6 µM]
Oc1cc(-c2cccc(Cl)c2)cc2c1OCCN(Cc1noc(C3CC3)n1)C2	?	i	?	?	-3%
COc1ccc(OCc2nc3c(n2Cc2ccccc2)C(=O)N(Cc2ccccc2F)CCN3)cc1OC	?	i	?	-16%	-17%
COc1ccc(C(=O)N2CCC3(CC2)NCCc2c3[nH]c3ccccc23)cc1	-34%	i	79µM*	i	-3%
O=C(c1ccncc1)N1CCC2(CC1)N=C(c1ccc(Cl)cc1)NO2	-16%	i	?	i	-19%
CC(C)CN1CCN(C2CCOC3(CCN(C(=O)Cc4cccc(F)c4)CC3)C2)CC1 (centres undefined)	?	.	?	-6%	.
COc1ccc(Cl)cc1NC(=O)CCC1CCCN(C(=O)c2ccoc2C)C1 (centres undefined)	?	i	32µM*	-18%	0%
CC(C)c1noc(-c2cn(C3CCN(C(=O)c4cccc(F)c4)C3)nn2)n1 (centres undefined)	?	i	?	i	?
O=C(CCc1ccc(CC2CCN(Cc3c[nH]c4ccccc34)CC2)cc1)N1CCCC1	32µM*	.	35µM*	?	.
O=C(c1ccco1)N1CCCn2cc(-c3ccc4c(c3)OCO4)nc21	i	i	?	i	5%
CCCCNC(=O)C1CCN(C(=O)c2ncn3c2COC(c2ccc(F)cc2)C3)CC1 (centres undefined)	-2%	40µM*	-15%	i	1%
COc1ccc(CCc2nc3nccc(-c4cccs4)n3n2)cc1OC	?	i	?	2%	-9%
CC(=O)c1ccc(NC(=O)CN2C(=O)NC3(CCC(C(C)(C)C)CC3)C2=O)cc1 (centres undefined)	?	i	?	i	-1%
NC(=O)N/N=C/c1ccc([N+](=O)[O-])o1	.	.	.	32µM*!	.
O=C(c1ccc2nc(-c3ccncc3)oc2c1)N1CCCCC1	?	.	?	i	.
COc1ccc(-c2cc(N3CCCN(C(=O)c4ccc(NC(C)=O)cc4)CC3)n[nH]2)cc1	-3%	i	-18%	?	5%
COc1ccc(-c2ccc3c(c2)C(=O)N2CCN(C(=O)CC(C)(C)C)C[C@@H]2C(=O)N3)cc1	?	i	?	-19%[88.5 µM]	-1%[70.6 µM]
Cc1ccc(C(=O)N2CCC3(CCC(=O)N(CC4CC4)CC3)CC2)cc1F	?	i	?	i	-13%
Cc1noc(C)c1[S+](=O)([O-])N1CCCC2(COc3ccccc3C(=O)N2)C1 (centres undefined)	35µM*	i	22µM*	i	?
CC(C)CNC(=O)c1cc(-c2ccccc2F)cc2c1OCCN2Cc1cccnc1	45µM*	i	50µM*	-14%[88.5 µM]	-24%[70.6 µM]
O=C(c1ccccc1)N1CCC2(C1)C(=O)N(Cc1ccccc1)c1ccccc12 (centres undefined)	?	i	?	i	-27%
Cc1ccc(C2Cn3nnc(C(=O)N4CCC(C(=O)Nc5cccc(Cl)c5)CC4)c3CO2)cc1 (centres undefined)	?	28µM*	40µM*	i	-15%
COc1cccc(C(=O)NC2CCCN(c3ccnc4ccnn34)C2)c1 (centres undefined)	?	.	?	i	.
Cc1nn(-c2ccccc2)c2c1C(C1CC1)N(C1CCN(C(=O)c3cccc(C(F)(F)F)c3)C1)C2=O (centres undefined)	-27%	.	-31%	.	.
